This is part of a sample that, as a whole, favours compounds with a hit. Of some 83,000 tested, about 20% had one in any assay.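 The endpoint reported here, percent growth, reads 100 for growth as untreated, 0 for no net growth and -100 for all cells dead.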 A number with no mark means an inactive call. Activity calls are given as the source filed them. How the source made its calls: active means growth percent below 10; inactive means the rest.

The test system of this experiment is MOLT-4 leukemia. Briefly: NCI-60 one-dose screen, 48 h (100 = growth as untreated, 0 = no growth, -100 = all killed). As to conditions: 10 µM unless noted.
`N#Cc1c(-c2ccccc2Cl)cc(-c2c[nH]c3ccccc23)[nH]c1=O`: the growth is 34.7%.
In the case of `CN1CCN(/C(=N\c2sc(-c3ccccc3)nc2-c2ccccc2)c2ccccc2)CC1` it was 40.9%.
Consider `COc1ccc(-c2cc(C(=O)NCc3ccccc3)nn2-c2ccc(S(C)(=O)=O)cc2)cc1OC`, for which the growth was -4.09% (active).
Regarding `O=C(COc1ccc(NC(=O)Nc2ccc(Cl)c(Cl)c2)cc1)N=Nc1c(O)[nH]c2ccc(Cl)cc12`, the growth was -1.42% (active).
The figure for `C=C1CC[C@@H]2[C@]3(C)COC(c4cn(-c5ccccc5)nc4-c4ccccc4)O[C@@H]3CC[C@@]2(C)[C@@H]1C/C=C1/C(=O)OC[C@H]1O` (some centres not stated) is -45.7% (active); for `CC(=O)Nc1cccc(-c2nc3cc(-c4ccc(O)cc4)ccc3n2C)c1` it is 9.2% (active); for `O=C(/C=C/c1ccc(-c2ccccc2)cc1)c1nc2ccccc2n1Cc1ccc(F)cc1` it is -12.8% (active).
In the case of `Cc1cc2nc3c4ccccc4n(CCNCCN(C)C)c3nc2cc1C` it was 4.83% (active); in that of `c1ccc(-c2csc(Nc3cccc(Nc4nc(-c5ccccc5)cs4)c3)n2)cc1`, 13.7%.
As for `O=C(N/N=C/c1ccc(-c2ccc(O)cc2)s1)c1[nH]c2ccc(Br)cc2c1-c1ccccc1`, the growth is -13.3% (active).
In the case of `COCOc1cc2c(=O)c(C)c(C(=O)N[C@@H](Cc3ccccc3)C(O)C(=O)NCc3ccccc3)oc2cc1OC` (some centres not stated) it was 87.8%; in that of `COc1cc2oc(-c3cccc(C(=O)Nc4ccc(Cl)cc4)c3)cc(=O)c2c(OCCNC(=O)[C@@H](N)CCC(=O)O)c1OC`, 36.6%.

These data come from PubChem BioAssay (NCI).
